Data on 40 compounds can be found in PubChem BioAssay (Tox21).

Records with an inconclusive call do not appear. Calls of active or inactive are those of the source. The call rests on the fitted dose curve; in most records, active means well fitted cell-killing curve with a large enough effect in the repeat runs; inconclusive means weak or mixed curves, or effect the other way; inactive means flat fitted curve, though single readings scatter.
On the % scale 0 is the no-effect control and ±100 the full control effect.

The experiment can be described thus: qHTS RealTime-Glo MT Cell Viability Assay in HepG2 cells - 40 hour (AID 1224870). Further: nearly all actives have a fitted effect of over 50% in size. The following applies: RealTime-Glo luminescence; series mostly up to 76.8 µM; activity change, negative = cytotoxic: at the top concentration. From the text: National Center for Advancing Translational Sciences [NCATS]
NIH Chemical Genomics Center [NCGC]
U.S. Environmental Protection Agency [EPA]
National Institutes of Environmental Health Sciences [NIEHS]
National Toxicology Program [NTP]
U.S. Food and Drug Administration [FDA]
Measure of cell viability is critical in the cell-base assay. Analysis of cell viability is necessary for the characterization of cell responses to cytotoxic drugs and environmental stress. A RealTime-Glo MT Cell Viability Assay to monitor cell viability in real time of continues cell culture during 40 hours of compound treatment was used to screen Tox21 10K library compounds in HepG2 cells. The RealTime-Glo MT Cell Viability Assay is a nonlytic, homogeneous, bioluminescent method to measure cell viability in real time using a simple, plate-based method. The assay involves adding NanoLuc luciferase and a cell-permeant prosubstrate to cells in culture. Viable cells reduce the proprietary prosubstrate to generate a substrate for NanoLuc luciferase. This substrate diffuses from cells into the surrounding culture medium, where it is rapidly used by the NanoLuc Enzyme to produce a luminescent signal. The signal correlates with the number of viable cells, making the assay well suited for cytotoxicity studies.
Tox21 Assay Protocol Summary:
The mixture of HepG2 cell suspension and reagents were dispensed at 600cells/6 ul/well in 1536-well tissue culture treated black solid bottom plates using a Multidrop dispenser. After the assay plates were incubated at a 37 C/5% CO2 incubator for 5 hours, 23 nL of compounds dissolved in DMSO, positive and negative controls was transferred to the assay plate by a pintool work station. The plates were incubated at 37 C for 40 hours. The luminescence intensity were measured at 0h, 8h, 16h, 24h, 32h and 40h time points using ViewLux plate reader during compound treatment.
Take `CCOc1cc([N+](=O)[O-])c(OCC)cc1N1CCOCC1`: the “activity change, negative = cytotoxic” value is -5.78% (inactive).

`O=C(NCCc1c[nH]c2ccccc12)c1cccnc1`: the “activity change, negative = cytotoxic” value is 1.14% [at 35.3 µM] (inactive).

Take `COC(=O)[C@@H]1[C@H]2C[C@H]3c4[nH]c5ccccc5c4CCN3C[C@@H]2CC[C@@H]1O`: the “activity change, negative = cytotoxic” value was -1.01% [at 35.3 µM] (inactive).

Regarding `N[C@@H](COP(=O)(O)O)C(=O)O`, the activity change, negative = cytotoxic was 1.81% [at 15.8 µM] (inactive).

For the compound `Cc1ccc(C=O)cc1C`, the “activity change, negative = cytotoxic” value is -0.165% (inactive).

Turning to `C=Cc1ccccn1`, the “activity change, negative = cytotoxic” value was 1.56% (inactive).

For the compound `CC1=C(C(=O)O)N2C(=O)[C@@H](NC(=O)[C@H](N)c3ccc(O)cc3)[C@H]2SC1`, the “activity change, negative = cytotoxic” value was 3.39% [at 35.3 µM] (inactive).

On to `O=C(O)c1cc(Cl)cc([N+](=O)[O-])c1Cl`, for which the “activity change, negative = cytotoxic” value was -0.0278% (inactive).

With `NS(=O)(=O)c1cc2c(cc1Cl)CN(C1CCCCC1)C2=O`, the “activity change, negative = cytotoxic” value is 2.31% [at 35.3 µM] (inactive).

For `Nc1ncnc(Nc2ccccc2)n1`, the “activity change, negative = cytotoxic” value is 2.74% [at 35.3 µM] (inactive).

Turning to `C[Si](C)=O`, the activity change, negative = cytotoxic was -3.86% [at 6.97 µM] (inactive).

For `CC(CO)c1ccccc1` (stereo not given), the “activity change, negative = cytotoxic” value is 0.462% (inactive).

For `Oc1ccccc1-c1nnco1`, the “activity change, negative = cytotoxic” value is -0.697% [at 35.3 µM] (inactive).

Consider `N[C@@H](CCC(=O)N[C@@H](CS)C(=O)NCC(=O)O)C(=O)O`, for which the activity change, negative = cytotoxic was -0.349% [at 15.8 µM] (inactive).

On to `FC(F)(F)c1ccccc1-n1ccnc1`, for which the “activity change, negative = cytotoxic” value is -1.23% [at 35.3 µM] (inactive).

For `Cc1cc(C(C)(C)C)c(O)c(C)c1CC1=NCCN1`, the “activity change, negative = cytotoxic” value was -0.284% [at 35.3 µM] (inactive).

For `Cc1[nH]cnc1-c1ccc(Cl)cc1`, the “activity change, negative = cytotoxic” value was 3.9% [at 35.3 µM] (inactive).

`CC(=O)c1ccc2c(c1)Cc1ccccc1-2`: the “activity change, negative = cytotoxic” value is -5.46% (inactive).

As to `CCN(CC)CC(=O)Nc1c(C)cccc1C`, the “activity change, negative = cytotoxic” value was -1.21% [at 35.3 µM] (inactive).

For the compound `Cc1ccc2ccc(Cl)cc2n1`, the “activity change, negative = cytotoxic” value is 0.381% [at 35.3 µM] (inactive).

`CCOC(=O)c1ncn2c1CN(C)C(=O)c1cc(F)ccc1-2`: the “activity change, negative = cytotoxic” value is -3.19% [at 35.3 µM] (inactive).

In the case of `Cc1cc(NC(=O)C2=C(O)c3ccccc3S(=O)(=O)N2C)no1`, the “activity change, negative = cytotoxic” value is -1.57% [at 35.3 µM] (inactive).

For the compound `CC(C)(C)c1nnc(NS(=O)(=O)c2ccc(N)cc2)s1`, the “activity change, negative = cytotoxic” value was 0.878% [at 35.3 µM] (inactive).

For the compound `CCCCCCCC/C=C\CCCCCCCC(=O)OCCCC`, the activity change, negative = cytotoxic was 12.2% [at 15.8 µM] (inactive).

For `COc1cc2c(cc1OC)[C@@H]1CC(=O)[C@@H](CC(C)C)CN1CC2`, the “activity change, negative = cytotoxic” value was 0.572% [at 35.3 µM] (inactive).

For the compound `CC(C)CC(=O)O`, the “activity change, negative = cytotoxic” value is -1.54% (inactive).

In the case of `CC1(CO)CN(c2ccccc2)NC1=O` (stereo not given), the “activity change, negative = cytotoxic” value is 5.66% (inactive).

On to `BrCCCCCBr`, for which the “activity change, negative = cytotoxic” value was -7.44% (inactive).

Regarding `CCCC(=O)C(C)=O`, the “activity change, negative = cytotoxic” value is 1.1% (inactive).

For `CC(C)C[C@H](NC(=O)CNC(=O)[C@H](Cc1ccc(O)cc1)NC(=O)[C@H](CO)NC(=O)[C@H](Cc1c[nH]c2ccccc12)NC(=O)[C@H](Cc1cnc[nH]1)NC(=O)[C@@H]1CCC(=O)N1)C(=O)N[C@@H](CCCN=C(N)N)C(=O)N1CCC[C@H]1C(=O)NCC(N)=O` (stereo in doubt), the “activity change, negative = cytotoxic” value is -4.28% [at 35.3 µM] (inactive).

For the compound `Cc1cccc2nccnc12`, the “activity change, negative = cytotoxic” value was 2.54% (inactive).

As to `BrCc1cccc(Oc2ccccc2)c1`, the “activity change, negative = cytotoxic” value was -1.47% (inactive).

As for `C=C(C)C(=O)OCc1ccccc1`, the “activity change, negative = cytotoxic” value was 2.38% (inactive).

Take `COc1ccc(Br)c(C)c1`: the “activity change, negative = cytotoxic” value is -3.21% (inactive).

In the case of `CCCCOCCOC(=O)COc1nc(Cl)c(Cl)cc1Cl`, the “activity change, negative = cytotoxic” value was -0.329% (inactive).

Take `CC(C)CCCC(C)(C)O`: the “activity change, negative = cytotoxic” value is 1.11% (inactive).

For `OCCN(CCO)c1cccc(Cl)c1`, the “activity change, negative = cytotoxic” value was -1.11% (inactive).

As to `COc1ccc(S(=O)(=O)N2c3ccc(Cl)cc3[C@@](O)(c3ccccc3Cl)[C@H]2C(=O)N2CCC[C@@H]2C(N)=O)cc1OC`, the “activity change, negative = cytotoxic” value is 2.76% [at 35.3 µM] (inactive).

Take `c1ccc2c(c1)ccc1c3ccccc3ccc21`: the “activity change, negative = cytotoxic” value is -4.77% [at 35.3 µM] (inactive).

As to `C#CC(C)N(C)C(=O)Nc1ccc(Cl)cc1` (stereo not given), the “activity change, negative = cytotoxic” value was -2.57% (inactive).
